± gives the standard deviation of the averaged measurements.
What was measured:
Experiment in all cases: relative enzymatic activity vs untreated control (fraction); higher = less inhibition
Conditions in all cases: 100 µM; incubation time: 2 h at 37 C
[1] = tested on: DNA gyrase
Experimental: (§1)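 In vitro enzymatic inhibition assays (ProFoldin kits) for 12 purified essential E. coli enzymes or complexes, each treated with 218 active antibacterial compounds at 100 µM for 2 h at 37°C. Read-outs were fluorescence or absorbance (phosphate detection, dye binding), converted to activity via standard curves and expressed relative to untreated DMSO controls.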

[2] = target: DNA helicase (UniProt P0ACB1)
Experimental: as §1

[3] = target: DNA ligase (UniProt B1XA82)
Experimental: as §1

[4] = target: DNA polymerase (UniProt P10443)
Experimental: as §1

[5] = target: DNA primase (UniProt P0ABS7)
Experimental: as §1

[6] = target: GlmU (UniProt A7ZTU1)
Experimental: as §1

[7] = target: Guanlyate kinase (UniProt Q0TBG1)
Experimental: as §1

[8] = target: MurA (UniProt Q3YX52)
Experimental: as §1

[9] = target: T1, MurD (UniProt P14900)
T1 sequence (whole entry): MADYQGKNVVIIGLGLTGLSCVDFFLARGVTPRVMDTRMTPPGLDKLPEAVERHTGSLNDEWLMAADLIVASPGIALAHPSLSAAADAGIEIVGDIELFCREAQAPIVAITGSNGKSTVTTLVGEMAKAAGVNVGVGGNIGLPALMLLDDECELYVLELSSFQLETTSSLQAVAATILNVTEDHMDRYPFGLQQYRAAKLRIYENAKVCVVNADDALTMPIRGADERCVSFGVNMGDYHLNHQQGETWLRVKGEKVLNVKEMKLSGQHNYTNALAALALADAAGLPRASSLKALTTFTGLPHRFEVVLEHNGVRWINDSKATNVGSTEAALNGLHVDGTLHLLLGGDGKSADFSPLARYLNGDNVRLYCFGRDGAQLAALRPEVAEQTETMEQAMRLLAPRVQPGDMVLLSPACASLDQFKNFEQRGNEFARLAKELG
Experimental: as §1

[10] = target: T2, MurF (UniProt P11880)
T2 sequence (whole entry): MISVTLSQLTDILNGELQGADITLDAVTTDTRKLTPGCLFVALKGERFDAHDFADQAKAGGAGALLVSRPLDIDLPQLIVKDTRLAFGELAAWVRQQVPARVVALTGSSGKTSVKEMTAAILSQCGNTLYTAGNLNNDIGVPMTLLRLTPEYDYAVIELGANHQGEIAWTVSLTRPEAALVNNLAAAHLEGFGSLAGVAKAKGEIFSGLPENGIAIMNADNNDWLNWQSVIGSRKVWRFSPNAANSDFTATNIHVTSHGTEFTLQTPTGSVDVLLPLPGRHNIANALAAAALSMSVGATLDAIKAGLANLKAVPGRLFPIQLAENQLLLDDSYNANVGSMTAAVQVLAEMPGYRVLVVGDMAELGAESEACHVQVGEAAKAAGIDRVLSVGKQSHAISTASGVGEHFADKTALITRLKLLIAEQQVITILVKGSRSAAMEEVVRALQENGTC
Experimental: as §1

[11] = tested on: RNA polymerase
Experimental: as §1

Sequence of DNA helicase (P0ACB1 whole entry): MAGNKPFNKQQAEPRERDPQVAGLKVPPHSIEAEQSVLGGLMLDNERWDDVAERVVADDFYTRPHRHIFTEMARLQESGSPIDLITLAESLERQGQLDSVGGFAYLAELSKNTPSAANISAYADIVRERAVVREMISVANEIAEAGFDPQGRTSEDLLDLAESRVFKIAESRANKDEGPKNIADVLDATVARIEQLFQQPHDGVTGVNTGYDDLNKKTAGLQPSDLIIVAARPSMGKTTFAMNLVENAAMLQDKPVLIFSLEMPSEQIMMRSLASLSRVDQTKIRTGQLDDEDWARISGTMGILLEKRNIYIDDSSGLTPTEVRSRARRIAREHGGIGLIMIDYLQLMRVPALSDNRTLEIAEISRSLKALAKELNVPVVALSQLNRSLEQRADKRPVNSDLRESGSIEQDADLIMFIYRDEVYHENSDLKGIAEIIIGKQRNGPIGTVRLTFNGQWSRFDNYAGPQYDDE
Sequence of DNA primase (P0ABS7 whole entry): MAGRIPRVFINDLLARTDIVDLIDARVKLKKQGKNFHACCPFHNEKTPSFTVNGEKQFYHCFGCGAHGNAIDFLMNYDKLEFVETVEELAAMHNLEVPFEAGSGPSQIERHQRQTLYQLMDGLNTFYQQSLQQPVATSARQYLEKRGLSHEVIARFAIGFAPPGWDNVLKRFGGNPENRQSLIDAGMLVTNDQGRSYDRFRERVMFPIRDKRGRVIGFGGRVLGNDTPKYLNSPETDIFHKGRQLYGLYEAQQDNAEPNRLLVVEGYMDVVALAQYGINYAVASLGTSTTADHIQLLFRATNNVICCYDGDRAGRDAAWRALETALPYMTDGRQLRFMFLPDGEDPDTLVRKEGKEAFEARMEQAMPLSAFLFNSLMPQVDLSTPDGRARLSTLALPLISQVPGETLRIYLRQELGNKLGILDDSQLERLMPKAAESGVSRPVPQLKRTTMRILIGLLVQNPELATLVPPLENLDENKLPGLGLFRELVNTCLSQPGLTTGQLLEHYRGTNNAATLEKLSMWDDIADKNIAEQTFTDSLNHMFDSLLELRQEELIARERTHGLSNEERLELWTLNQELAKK
Sequence of DNA polymerase (P10443 whole entry): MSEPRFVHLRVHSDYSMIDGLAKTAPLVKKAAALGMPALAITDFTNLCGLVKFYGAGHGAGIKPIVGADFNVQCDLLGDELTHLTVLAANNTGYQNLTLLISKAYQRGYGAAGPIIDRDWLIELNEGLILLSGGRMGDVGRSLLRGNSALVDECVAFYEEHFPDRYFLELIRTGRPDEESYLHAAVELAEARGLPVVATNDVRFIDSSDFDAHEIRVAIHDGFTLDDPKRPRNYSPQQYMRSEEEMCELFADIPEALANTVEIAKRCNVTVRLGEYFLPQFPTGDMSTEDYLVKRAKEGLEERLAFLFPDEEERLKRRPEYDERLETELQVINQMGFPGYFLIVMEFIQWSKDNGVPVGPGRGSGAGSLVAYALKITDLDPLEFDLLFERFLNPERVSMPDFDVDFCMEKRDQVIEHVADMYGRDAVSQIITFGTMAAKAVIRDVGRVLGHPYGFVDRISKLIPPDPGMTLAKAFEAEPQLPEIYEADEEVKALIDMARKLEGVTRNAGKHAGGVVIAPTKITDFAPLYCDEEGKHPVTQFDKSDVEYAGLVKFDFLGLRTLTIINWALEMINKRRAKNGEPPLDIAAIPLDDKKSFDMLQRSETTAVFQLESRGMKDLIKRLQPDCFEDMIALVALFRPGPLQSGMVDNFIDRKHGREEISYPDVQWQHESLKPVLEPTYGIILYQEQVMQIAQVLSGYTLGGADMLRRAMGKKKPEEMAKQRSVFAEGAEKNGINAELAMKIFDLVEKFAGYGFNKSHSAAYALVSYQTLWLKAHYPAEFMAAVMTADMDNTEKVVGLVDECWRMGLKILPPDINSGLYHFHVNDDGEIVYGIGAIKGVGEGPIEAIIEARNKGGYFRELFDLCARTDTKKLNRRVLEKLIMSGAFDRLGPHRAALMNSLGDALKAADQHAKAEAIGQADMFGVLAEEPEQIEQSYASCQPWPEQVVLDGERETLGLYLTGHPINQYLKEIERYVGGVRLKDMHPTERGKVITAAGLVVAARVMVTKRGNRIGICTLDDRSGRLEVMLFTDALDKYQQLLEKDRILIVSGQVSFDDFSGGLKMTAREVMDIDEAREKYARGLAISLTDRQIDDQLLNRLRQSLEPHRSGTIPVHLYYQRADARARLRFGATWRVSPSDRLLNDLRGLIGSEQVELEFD
Sequence of MurA (Q3YX52 whole entry): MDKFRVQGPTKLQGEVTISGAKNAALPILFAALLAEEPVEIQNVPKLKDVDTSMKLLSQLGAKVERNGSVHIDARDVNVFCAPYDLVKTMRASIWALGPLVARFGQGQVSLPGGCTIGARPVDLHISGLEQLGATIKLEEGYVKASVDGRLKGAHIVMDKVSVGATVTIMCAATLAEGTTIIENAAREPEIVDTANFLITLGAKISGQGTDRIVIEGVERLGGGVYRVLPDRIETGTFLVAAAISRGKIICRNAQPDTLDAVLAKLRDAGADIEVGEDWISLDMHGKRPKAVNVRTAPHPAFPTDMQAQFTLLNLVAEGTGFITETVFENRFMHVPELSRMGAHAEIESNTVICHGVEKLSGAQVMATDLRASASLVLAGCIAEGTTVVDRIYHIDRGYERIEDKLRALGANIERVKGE
Sequence of GlmU (A7ZTU1 whole entry, looked up): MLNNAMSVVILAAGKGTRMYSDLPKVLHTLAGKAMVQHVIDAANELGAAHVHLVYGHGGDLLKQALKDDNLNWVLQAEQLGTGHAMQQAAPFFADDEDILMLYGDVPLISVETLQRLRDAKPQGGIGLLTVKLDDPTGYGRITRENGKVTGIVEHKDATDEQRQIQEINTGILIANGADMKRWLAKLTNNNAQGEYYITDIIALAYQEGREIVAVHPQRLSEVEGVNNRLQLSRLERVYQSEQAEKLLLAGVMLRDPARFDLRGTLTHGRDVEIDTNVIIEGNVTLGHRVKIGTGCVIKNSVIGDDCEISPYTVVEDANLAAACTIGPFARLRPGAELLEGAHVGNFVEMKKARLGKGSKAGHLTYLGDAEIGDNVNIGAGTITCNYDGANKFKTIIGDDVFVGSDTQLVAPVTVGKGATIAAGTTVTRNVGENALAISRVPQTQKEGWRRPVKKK
Sequence of DNA ligase (B1XA82 whole entry): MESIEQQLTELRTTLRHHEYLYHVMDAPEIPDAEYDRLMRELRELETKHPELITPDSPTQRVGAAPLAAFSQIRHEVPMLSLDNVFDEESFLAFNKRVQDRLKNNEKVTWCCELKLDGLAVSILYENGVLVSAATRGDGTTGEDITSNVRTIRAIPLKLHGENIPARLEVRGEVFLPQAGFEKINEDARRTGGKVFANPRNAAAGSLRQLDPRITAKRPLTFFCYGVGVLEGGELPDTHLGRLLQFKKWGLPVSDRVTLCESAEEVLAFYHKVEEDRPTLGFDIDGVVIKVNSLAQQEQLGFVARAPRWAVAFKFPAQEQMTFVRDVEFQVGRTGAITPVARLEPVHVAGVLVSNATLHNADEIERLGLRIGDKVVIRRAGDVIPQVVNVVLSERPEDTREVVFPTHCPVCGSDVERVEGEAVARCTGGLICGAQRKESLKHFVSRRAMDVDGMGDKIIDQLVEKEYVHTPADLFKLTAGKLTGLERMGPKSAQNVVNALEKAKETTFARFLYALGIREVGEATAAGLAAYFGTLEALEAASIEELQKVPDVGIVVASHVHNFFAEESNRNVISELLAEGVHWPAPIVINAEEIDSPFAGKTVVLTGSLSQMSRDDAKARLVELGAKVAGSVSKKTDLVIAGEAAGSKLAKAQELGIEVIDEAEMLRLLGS
Sequence of Guanlyate kinase (Q0TBG1 whole entry): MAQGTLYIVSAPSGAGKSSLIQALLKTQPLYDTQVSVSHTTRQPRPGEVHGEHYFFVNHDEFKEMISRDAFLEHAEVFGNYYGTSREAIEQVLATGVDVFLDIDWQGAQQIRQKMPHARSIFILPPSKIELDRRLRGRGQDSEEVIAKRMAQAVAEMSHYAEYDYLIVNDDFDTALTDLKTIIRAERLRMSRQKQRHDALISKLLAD

SMILES | relative enzymatic activity [1] | relative enzymatic activity [2] | relative enzymatic activity [3] | relative enzymatic activity [4] | relative enzymatic activity [5] | relative enzymatic activity [6] | relative enzymatic activity [7] | relative enzymatic activity [8] | relative enzymatic activity [9] | relative enzymatic activity [10] | relative enzymatic activity [11]
CON=C(C(=O)NC1C(=O)N2C(C(=O)[O-])=C(CSc3nc(=O)c([O-])nn3C)CSC12)c1csc(N)n1.O.O.O.[Na+].[Na+] (configuration not stated) | 0.7 ± 0.45 | 0.48 ± 0.015 | 1.29 ± 0.4 | 1.13 ± 0.23 | 0.69 ± 0.18 | 0.996 ± 0.014 | 0.914 ± 0.065 | 0.124 ± 0.03 | 0.583 ± 0.4 | 0.955 ± 0.21 | 0.843 ± 0.073
CCCCCCCCCCCCC[N+](C)(C)Cc1ccccc1.O.[Cl-] | 0.0515 ± 0.073 | 0.0193 ± 0.00021 | 0.811 ± 0.32 | 0.208 ± 0.0053 | 0.482 ± 0.019 | 0.157 ± 0.036 | 0.171 ± 0.062 | 0.051 ± 0.015 | 0.115 ± 0.035 | 0.102 ± 0.021 | 0.32 ± 0.068
O=C(Cn1cnnn1)NC1C(=O)N2C(C(=O)O)=C(CSc3nncs3)CSC12 (configuration not stated) | 0.793 ± 0.43 | 0.757 ± 0.21 | 0.955 ± 0.18 | 0.505 ± 0.68 | 0.828 ± 0.017 | 1.045 ± 0.0046 | 0.932 ± 0.17 | 0.307 ± 0.16 | 0.598 ± 0.37 | 1.01 ± 0.22 | 0.799 ± 0.011
CN[C@@H]1[C@H](O[C@H]2[C@H](O[C@@H]3[C@@H](O)[C@H](O)[C@@H](NC(=N)N)[C@H](O)[C@H]3NC(=N)N)O[C@@H](C)[C@]2(O)CO)O[C@@H](CO)[C@H](O)[C@H]1O.CN[C@@H]1[C@H](O[C@H]2[C@H](O[C@@H]3[C@@H](O)[C@H](O)[C@@H](NC(=N)N)[C@H](O)[C@H]3NC(=N)N)O[C@@H](C)[C@]2(O)CO)O[C@@H](CO)[C@H](O)[C@H]1O | 0.527 ± 0.36 | 0.498 ± 0.089 | 1.09 ± 0.32 | 1.08 ± 0.055 | 0.853 ± 0.0042 | 1.001 ± 0.0056 | 0.983 ± 0.047 | 0.803 ± 0.02 | 0.922 ± 0.86 | 0.524 ± 0.73 | 0.481 ± 0.52
Cl.Cl.N=C(NCCCCCCNC(=N)NC(=N)Nc1ccc(Cl)cc1)NC(=N)Nc1ccc(Cl)cc1 | 0.0297 ± 0.042 | 0.0449 ± 0.0094 | 0.488 ± 0.68 | 0.365 ± 0.03 | 0.306 ± 0.046 | 0.9017 ± 0.0055 | 0.341 ± 0.043 | 0.108 ± 0.015 | 0.545 ± 0.35 | 0.871 ± 0.16 | 0.0331 ± 0.011
O=[N+]([O-])c1ccc(O)c2ncccc12 | 0.501 ± 0.24 | 0.584 ± 0.12 | 0.808 ± 0.033 | 0.979 ± 0.076 | 0.759 ± 0.023 | 1.03 ± 0.047 | 0.765 ± 0.026 | 0.291 ± 0.12 | 0.588 ± 0.39 | 0.989 ± 0.21 | 0.7483 ± 0.0011
CCCC[P+](CCCC)(CCCC)Cc1ccc(NC(=O)[C@@H](Cc2ccc3ccccc3c2)N=C(NC2CCCCC2)NC2CCCCC2)cc1 | 0.0368 ± 0.052 | 0.0252 ± 0.0031 | 0.897 ± 0.14 | 0.636 ± 0.1 | 0.576 ± 0.037 | 0.139 ± 0.0022 | 0.245 ± 0.019 | 0.0381 ± 0.0081 | 0.092 ± 0.023 | 0.108 ± 0.018 | 0.2596 ± 0.002
C=C1c2cccc(O)c2C(=O)[C@@H]2C(=O)[C@]3(O)C(=O)[C@@H](C(N)=O)C(=O)[C@@H](N(C)C)[C@@H]3[C@@H](O)[C@H]12 | 0.554 ± 0.29 | 0.33 ± 0.051 | 0.848 ± 0.095 | 1.04 ± 0.31 | 0.707 ± 0.056 | 1.03 ± 0.018 | 0.679 ± 0.018 | 0.0871 ± 0.016 | 0.638 ± 0.46 | 1.06 ± 0.24 | 0.619 ± 0.015
C[C@H]1c2cccc(O)c2C(=O)C2=C(O)[C@]3(O)C(=O)[C@@H](C(N)=O)C(=O)[C@@H](N(C)C)[C@@H]3[C@@H](O)[C@@H]21 | 0.782 ± 0.34 | 0.508 ± 0.05 | 0.954 ± 0.14 | 1.17 ± 0.29 | 0.8317 ± 0.0057 | 0.934 ± 0.018 | 0.958 ± 0.081 | 0.673 ± 0.19 | 0.601 ± 0.41 | 0.937 ± 0.26 | 0.882 ± 0.078
CC1(C)SC2C(N3C(=O)C(c4ccccc4)NC3(C)C)C(=O)N2C1C(=O)[O-].[K+] (configuration not stated) | 1.14 ± 0.073 | 0.458 ± 0.13 | 1.67 ± 0.9 | 1.36 ± 0.37 | 0.776 ± 0.26 | 0.948 ± 0.043 | 1.13 ± 0.1 | 0.219 ± 0.028 | 0.563 ± 0.37 | 0.945 ± 0.14 | 0.90251 ± 0.00052
CC(C)(ON=C(C(=O)NC1C(=O)N2C(C(=O)[O-])=C(C[n+]3ccccc3)CSC12)c1csc(N)n1)C(=O)O (configuration not stated) | 0.0358 ± 0.051 | 0.494 ± 0.12 | 1.08 ± 0.29 | 0.444 ± 0.021 | 0.593 ± 0.11 | 0.79 ± 0.019 | 0.876 ± 0.015 | 0.0456 ± 0.016 | 0.548 ± 0.37 | 0.924 ± 0.15 | 0.137 ± 0.0022
CC1CCc2c(N3CCC(O)CC3)c(F)cc3c(=O)c(C(=O)O)cn1c23 (configuration not stated) | 0.0257 ± 0.036 | 0.552 ± 0.1 | 0.916 ± 0.018 | 1.19 ± 0.29 | 0.8373 ± 0.0067 | 0.9778 ± 0.0021 | 0.957 ± 0.071 | 0.8065 ± 0.0039 | 0.566 ± 0.37 | 1.102 ± 0.0015 | 0.85 ± 0.059
CC1c2cccc(O)c2C(=O)C2=C(O)C3(O)C(=O)C(C(N)=O)=C(O)C(N(C)C)C3C(O)C21.Cl (configuration not stated) | 0.996 ± 0.098 | 0.728 ± 0.41 | 1.05 ± 0.12 | 1.34 ± 0.32 | 0.734 ± 0.2 | 0.971 ± 0.048 | 1.12 ± 0.046 | 0.431 ± 0.093 | 0.572 ± 0.37 | 0.943 ± 0.17 | 0.9639 ± 0.0043
Oc1c(Cl)cc(Cl)c2cccnc12 | 0.515 ± 0.28 | 0.476 ± 0.16 | 1.11 ± 0.24 | 1.11 ± 0.21 | 0.637 ± 0.12 | 1.21 ± 0.19 | 0.854 ± 0.039 | 0.88 ± 0.26 | 0.642 ± 0.46 | 0.98 ± 0.18 | 0.7619 ± 0.0022
NCCC(O)C(=O)NC1CC(N)C(OC2OC(CN)C(O)C(O)C2O)C(O)C1OC1OC(CO)C(O)C(N)C1O.O (configuration not stated) | 0.693 ± 0.16 | 0.562 ± 0.14 | 0.998 ± 0.06 | 0.875 ± 0.12 | 0.824 ± 0.023 | 0.994 ± 0.011 | 0.647 ± 0.01 | 0.963 ± 0.055 | 0.564 ± 0.37 | 0.962 ± 0.21 | 0.434 ± 0.49
COC1C=COC2(C)Oc3c(C)c(O)c4c(O)c(c(C=NN5CCN(C)CC5)c(O)c4c3C2=O)NC(=O)C(C)=CC=CC(C)C(O)C(C)C(O)C(C)C(OC(C)=O)C1C (configuration not stated) | 0.468 ± 0.18 | 0.717 ± 0.33 | 0.8414 ± 0.0057 | 0.862 ± 0.32 | 0.507 ± 0.0061 | 0.288 ± 0.02 | 0.399 ± 0.0045 | 0.0919 ± 0.015 | 0.175 ± 0.081 | 0.464 ± 0.051 | 0.0875 ± 0.0034
CN(C)c1ccc(O)c2c1C[C@H]1C[C@H]3[C@H](N(C)C)C(=O)[C@@H](C(N)=O)C(=O)[C@@]3(O)C(=O)[C@H]1C2=O | 0.636 ± 0.27 | 0.47 ± 0.11 | 0.8372 ± 0.0039 | 0.973 ± 0.03 | 0.776 ± 0.056 | 1.03 ± 0.019 | 0.692 ± 0.016 | 0.306 ± 0.14 | 0.607 ± 0.43 | 0.981 ± 0.18 | 0.686 ± 0.011

— the supplement of paper PMC9446081
